Laboratory results taken from PubChem BioAssay (EPA / NIEHS).
Calls of active or inactive are those of the source. The calls were made as follows: active = hit-call score of the fitted dose curve at least 0.9, where 1 is the maximum; inactive = score below 0.9.

Experiments:
Conditions in all cases: mRNA level, 48 h; actives raise or lower the signal
[1] = read-out: JUN Transcription Factor, JUN (gene 3725); assay: LTEA_HepaRG_JUN: Life Technologies and Expression Analysis (LTEA) Assay for JUN Transcription Factor using HepaRG (AID 2283513)
Summary of the method: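 Human HepaRG liver cells receive test chemicals in 0.5% DMSO for 48 h across an eight-point range topping at 100 uM. Expression changes in JUN are scored in both directions against the DMSO vehicle.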

[2] = read-out: Lipase C (LIPC), LIPC (gene 3990); assay: LTEA_HepaRG_LIPC: Life Technologies and Expression Analysis (LTEA) Assay for Lipase C (LIPC) using HepaRG (AID 2283514)
Summary of the method: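 Differentiated human HepaRG cells in serum-free induction medium were exposed in duplicate for 48 h to eight concentrations (top 100 uM, half-log steps, 0.5% DMSO). LIPC mRNA was quantified by TaqMan qRT-PCR, normalized to ACTB, GAPDH and POLR2A, with bidirectional fitting versus DMSO.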

[3] = read-out: Lipoprotein lipase (LPL), LPL (gene 4023); assay: LTEA_HepaRG_LPL: Life Technologies and Expression Analysis (LTEA) Assay for Lipoprotein lipase (LPL) using HepaRG (AID 2283515)
Summary of the method: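 Differentiated human HepaRG cells in serum-free induction medium were exposed in duplicate for 48 h to eight half-log concentrations (top 100 uM) in 0.5% DMSO. LPL mRNA was quantified by TaqMan qRT-PCR, normalized to ACTB, GAPDH and POLR2A.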

[4] = read-out: MicroRNA 122 (MIR122), gene 406906; assay: LTEA_HepaRG_MIR122: Life Technologies and Expression Analysis (LTEA) Assay for MicroRNA 122 (MIR122) using HepaRG (AID 2283516); also: the transcript read is the microRNA miR-122
Summary of the method: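 HepaRG, 48 h exposure, 8-pt half-log from 100 uM, 0.5% DMSO; TaqMan qRT-PCR; bidirectional fit vs DMSO.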

[5] = read-out: matrix metalloproteinase-10 (MMP10), MMP10 (gene 4319); assay: LTEA_HepaRG_MMP10: Life Technologies and Expression Analysis (LTEA) Assay for matrix metalloproteinase-10 (MMP10) using HepaRG (AID 2283517)
Summary of the method: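 HepaRG, collagen I, ~100,000 cells/well; serum-free induction medium; 48 h exposure, duplicate, 8-pt half-log to 100 uM, 0.5% DMSO. Readout: TaqMan qRT-PCR, normalized to ACTB/GAPDH/POLR2A; bidirectional fit vs DMSO.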

MYC, MYC (gene 4609) = assay: LTEA_HepaRG_MYC: Life Technologies and Expression Analysis (LTEA) Assay for MYC using HepaRG (AID 2283518)
Summary of the method: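 Cells are thawed, plated and cultured 48 h, then treated for 48 h with test chemicals (eight half-log concentrations from 100 uM, 0.5% DMSO vehicle). RNA is isolated and MYC expression quantified by qRT-PCR against three housekeeping genes.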

[6] = read-out: matrix metalloproteinase-3 (MMP3), MMP3 (gene 4314); assay: LTEA_HepaRG_MMP3: Life Technologies and Expression Analysis (LTEA) Assay for matrix metalloproteinase-3 (MMP3) using HepaRG (AID 2283519)
Summary of the method: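 Differentiated human HepaRG cells, plated 48 h on collagen I, were exposed in duplicate for 48 h in serum-free induction medium to eight half-log concentrations up to 100 uM in 0.5% DMSO. MMP3 mRNA was quantified by TaqMan qRT-PCR, normalised to ACTB, GAPDH and POLR2A.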

[7] = read-out: Paternally Expressed 10 (PEG10), PEG10 (gene 23089); assay: LTEA_HepaRG_PEG10: Life Technologies and Expression Analysis (LTEA) Assay for Paternally Expressed 10 (PEG10) using HepaRG (AID 2283520);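 as to AC50: PEG10 transcript by qRT-PCR normalised to ACTB GAPDH and POLR2A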
Summary of the method: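 Chemicals tested on HepaRG cells for 48 h, highest concentration 100 uM. PEG10 expression assessed by qRT-PCR relative to DMSO control.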

[8] = read-out: Protein phosphatase 2A (PPP2R4), PTPA (gene 5524); assay: LTEA_HepaRG_PPP2R4: Life Technologies and Expression Analysis (LTEA) Assay for Protein phosphatase 2A (PPP2R4) using HepaRG (AID 2283522)
Summary of the method: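 Gene-expression endpoint in HepaRG hepatic cells: 48 h treatment across eight half-log concentrations up to 100 uM in 0.5% DMSO. PPP2R4 mRNA by qRT-PCR, normalized to three endogenous control genes.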

[9] = read-out: Phosphatase and tensin (PTEN), PTEN (gene 5728); assay: LTEA_HepaRG_PTEN: Life Technologies and Expression Analysis (LTEA) Assay for Phosphatase and tensin (PTEN) using HepaRG (AID 2283523)
Summary of the method: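 Differentiated human HepaRG cells, plated 48 h then switched to serum-free induction medium, were exposed in duplicate for 48 h to eight half-log concentrations up to 100 uM in 0.5% DMSO. PTEN mRNA measured by TaqMan qRT-PCR, normalized to ACTB/GAPDH/POLR2A, bidirectional fit versus DMSO.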

[10] = read-out: solute carrier (SLC22A1), SLC22A1 (gene 6580); assay: LTEA_HepaRG_SLC22A1: Life Technologies and Expression Analysis (LTEA) Assay for solute carrier (SLC22A1) using HepaRG (AID 2283524)
Summary of the method: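 Human HepaRG cells were plated 48 h, switched to serum-free induction medium, then exposed in duplicate for 48 h to 8-point half-log series from 100 uM in 0.5% DMSO. SLC22A1 mRNA measured by qRT-PCR, normalized to ACTB/GAPDH/POLR2A, fitted bidirectionally versus DMSO.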

[11] = read-out: Pyruvate Dehydrogenase Kinase 4 (PDK4), PDK4 (gene 5166); assay: LTEA_HepaRG_PDK4: Life Technologies and Expression Analysis (LTEA) Assay for Pyruvate Dehydrogenase Kinase 4 (PDK4) using HepaRG (AID 2283525)
Summary of the method: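 Differentiated human HepaRG cells, pre-cultured 48 h, were exposed in duplicate for 48 h in serum-free induction medium to eight half-log concentrations up to 100 uM in 0.5% DMSO. PDK4 mRNA was quantified by qRT-PCR, normalized to ACTB, GAPDH and POLR2A, bidirectional fitting versus DMSO.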

[12] = read-out: NAD(P)H dehydrogenase [quinone] 1 (NQO1), NQO1 (gene 1728); assay: LTEA_HepaRG_NQO1: Life Technologies and Expression Analysis (LTEA) Assay for NAD(P)H dehydrogenase [quinone] 1 (NQO1) using HepaRG (AID 2283526)
Summary of the method: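 Human HepaRG hepatic cells received chemicals for 48 h in serum-free induction medium with 0.5% DMSO, up to 100 uM. Expression was assessed by TaqMan qRT-PCR against housekeeping controls and fitted bidirectionally against DMSO.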

[13] = read-out: Nuclear factor erythroid 2-related factor 2 (Homo sapiens) (UniProt Q16236); assay: LTEA_HepaRG_NFE2L2: Life Technologies and Expression Analysis (LTEA) Assay for Nuclear factor erythroid 2-related factor 2 (NFE2L2) Transcription Factor using HepaRG (AID 2283527)
Summary of the method: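 Differentiated human HepaRG cells in serum-free induction medium were exposed for 48 h to eight concentrations (top 100 uM, half-log dilutions, 0.5% DMSO), in duplicate. NFE2L2 mRNA was quantified by TaqMan qRT-PCR, normalized to ACTB, GAPDH and POLR2A, with bidirectional fitting versus DMSO.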

[14] = read-out: succinate dehydrogenase complex iron sulfur subunit B (SDHB), SDHB (gene 6390); assay: LTEA_HepaRG_SDHB: Life Technologies and Expression Analysis (LTEA) Assay for succinate dehydrogenase complex iron sulfur subunit B (SDHB) using HepaRG (AID 2283528)
Summary of the method: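 SDHB transcript level read by TaqMan qRT-PCR, housekeeping-normalised (ACTB, GAPDH, POLR2A), after 48 h chemical treatment of plated HepaRG cells; eight concentrations top 100 uM, half-log steps, 0.5% DMSO, duplicates; fitted both directions against DMSO.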

[15] = read-out: Signal transducer and activator of transcription 3 (Homo sapiens) (UniProt P40763); assay: LTEA_HepaRG_STAT3: Life Technologies and Expression Analysis (LTEA) Assay for Signal transducer and activator of transcription (STAT3) using HepaRG (AID 2283529)
Summary of the method: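 Differentiated human HepaRG cells in serum-free induction medium were exposed in duplicate for 48 h to eight half-log concentrations up to 100 uM in 0.5% DMSO. STAT3 mRNA was quantified by TaqMan qRT-PCR, normalized to ACTB, GAPDH and POLR2A, and fitted bidirectionally against DMSO.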

[16] = read-out: solute carrier (SLCO1B1), SLCO1B1 (gene 10599); assay: LTEA_HepaRG_SLCO1B1: Life Technologies and Expression Analysis (LTEA) Assay for solute carrier (SLCO1B1) using HepaRG (AID 2283530)
Summary of the method: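 Gain or loss of SLCO1B1 mRNA is fitted against the 0.5% DMSO vehicle in human HepaRG liver cells treated 48 h at up to 100 uM in half-log steps. Expression comes from qRT-PCR normalized to endogenous controls.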

[17] = read-out: sulfotransferase 2A1 (SULT2A1), SULT2A1 (gene 6822); assay: LTEA_HepaRG_SULT2A1: Life Technologies and Expression Analysis (LTEA) Assay for sulfotransferase 2A1 (SULT2A1) using HepaRG (AID 2283531)
Summary of the method: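 Cells were plated and cultured 48 h, switched to serum-free induction medium, then dosed in duplicate for 48 h (8 concentrations, max 100 uM). RNA was isolated and SULT2A1 expression measured by qRT-PCR; gain or loss of signal fitted relative to DMSO.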

[18] = read-out: Transforming Growth Factor (TGFA), TGFA (gene 7039); assay: LTEA_HepaRG_TGFA: Life Technologies and Expression Analysis (LTEA) Assay for Transforming Growth Factor (TGFA) using HepaRG (AID 2283532)
Summary of the method: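 Differentiated human HepaRG cells, plated 48 h then switched to serum-free induction medium, were exposed in duplicate for 48 h to 8-point half-log series from 100 uM in 0.5% DMSO. TGFA mRNA measured by qRT-PCR, normalized to ACTB/GAPDH/POLR2A, bidirectional fit versus DMSO.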

Sequence of Nuclear factor erythroid 2-related factor 2 (Homo sapiens) (Q16236 whole entry, looked up): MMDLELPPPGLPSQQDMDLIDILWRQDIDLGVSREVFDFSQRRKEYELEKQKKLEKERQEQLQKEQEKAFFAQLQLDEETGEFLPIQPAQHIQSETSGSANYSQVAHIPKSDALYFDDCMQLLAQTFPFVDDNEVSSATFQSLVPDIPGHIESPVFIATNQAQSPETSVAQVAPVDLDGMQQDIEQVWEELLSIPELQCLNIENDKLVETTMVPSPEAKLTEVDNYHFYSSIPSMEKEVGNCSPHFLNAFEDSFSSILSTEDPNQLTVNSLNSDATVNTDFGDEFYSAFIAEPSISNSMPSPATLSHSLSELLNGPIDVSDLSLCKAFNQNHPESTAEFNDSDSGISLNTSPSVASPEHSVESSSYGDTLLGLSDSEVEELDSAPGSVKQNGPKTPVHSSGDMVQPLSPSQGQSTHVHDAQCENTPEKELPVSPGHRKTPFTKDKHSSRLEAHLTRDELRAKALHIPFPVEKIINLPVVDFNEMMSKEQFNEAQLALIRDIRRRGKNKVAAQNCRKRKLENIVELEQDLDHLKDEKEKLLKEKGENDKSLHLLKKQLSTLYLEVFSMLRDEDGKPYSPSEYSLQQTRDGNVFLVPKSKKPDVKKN
Sequence of Signal transducer and activator of transcription 3 (Homo sapiens) (P40763 whole entry, looked up): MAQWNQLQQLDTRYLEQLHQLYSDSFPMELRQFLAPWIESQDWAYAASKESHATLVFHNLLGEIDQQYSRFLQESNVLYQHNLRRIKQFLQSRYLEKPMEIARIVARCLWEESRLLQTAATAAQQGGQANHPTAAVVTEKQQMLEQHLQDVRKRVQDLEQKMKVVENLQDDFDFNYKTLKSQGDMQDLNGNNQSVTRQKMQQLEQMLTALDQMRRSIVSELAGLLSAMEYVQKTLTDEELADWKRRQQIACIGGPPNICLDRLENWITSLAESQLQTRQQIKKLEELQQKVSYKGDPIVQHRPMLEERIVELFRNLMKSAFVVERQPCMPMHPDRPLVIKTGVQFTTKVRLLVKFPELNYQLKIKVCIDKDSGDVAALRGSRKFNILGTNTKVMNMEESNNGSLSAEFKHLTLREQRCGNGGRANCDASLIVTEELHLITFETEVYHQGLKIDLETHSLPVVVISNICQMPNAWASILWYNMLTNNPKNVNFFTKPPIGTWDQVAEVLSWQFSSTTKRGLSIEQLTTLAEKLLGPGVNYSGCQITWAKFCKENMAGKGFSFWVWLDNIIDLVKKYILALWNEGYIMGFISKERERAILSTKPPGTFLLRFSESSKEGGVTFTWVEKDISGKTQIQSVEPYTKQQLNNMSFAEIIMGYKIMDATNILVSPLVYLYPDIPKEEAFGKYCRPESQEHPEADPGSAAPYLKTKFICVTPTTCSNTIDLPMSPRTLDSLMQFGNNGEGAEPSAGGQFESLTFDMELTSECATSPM

SMILES: CC(C)C(=O)Nc1ccc([N+](=O)[O-])c(C(F)(F)F)c1
- outcome [1]: inactive
- AC50 [2]: 55.5 µM (active)
- AC50 [3]: 85.7 µM (active)
- AC50 [4]: 60.8 µM (active)
- AC50 [5]: 50 µM (active)
- AC50 (MYC, MYC (gene 4609)): 50 µM (active)
- AC50 [6]: 79.6 µM (active)
- AC50 [7]: 13.5 µM (active)
- outcome [8]: inactive
- outcome [9]: inactive
- AC50 [10]: 45.4 µM (active)
- AC50 [11]: 9.61 µM (active)
- AC50 [12]: 50 µM (active)
- AC50 [13]: 50 µM (active)
- outcome [14]: inactive
- outcome [15]: inactive
- AC50 [16]: 63.6 µM (active)
- AC50 [17]: 79.6 µM (active)
- AC50 [18]: 82.3 µM (active)

SMILES: c1ccc(C(O[C@@H]2CCCN(CCc3ccc4c(c3)OCO4)C2)c2ccccc2)cc1
- outcome [1]: inactive
- AC50 [2]: 76.5 µM (active)
- outcome [3]: inactive
- AC50 [4]: 69.7 µM (active)
- outcome [5]: inactive
- AC50 (MYC, MYC (gene 4609)): 83.4 µM (active)
- AC50 [6]: 25.2 µM (active)
- AC50 [7]: 13.1 µM (active)
- AC50 [8]: 50 µM (active)
- AC50 [9]: 79.6 µM (active)
- AC50 [10]: 79.2 µM (active)
- AC50 [11]: 73.5 µM (active)
- AC50 [12]: 78.9 µM (active)
- AC50 [13]: 67.8 µM (active)
- outcome [14]: inactive
- outcome [15]: inactive
- AC50 [16]: 86.5 µM (active)
- AC50 [17]: 79.3 µM (active)
- AC50 [18]: 77.1 µM (active)

SMILES: c1ccc2c(c1)-c1cccc3c1c-2cc1ccccc13
- outcome [1]: inactive
- AC50 [2]: 13.3 µM (active)
- AC50 [3]: 5.49 µM (active)
- AC50 [4]: 19.6 µM (active)
- outcome [5]: inactive
- AC50 (MYC, MYC (gene 4609)): 2.06 µM (active)
- outcome [6]: inactive
- AC50 [7]: 8.43 µM (active)
- AC50 [8]: 14.3 µM (active)
- outcome [9]: inactive
- AC50 [10]: 18.8 µM (active)
- AC50 [11]: 8.2 µM (active)
- outcome [12]: inactive
- outcome [13]: inactive
- AC50 [14]: 11.4 µM (active)
- AC50 [15]: 6.57 µM (active)
- AC50 [16]: 13.7 µM (active)
- AC50 [17]: 16.8 µM (active)
- AC50 [18]: 7.13 µM (active)

SMILES: CCCCCCCCN(C)C
- outcome [1]: inactive
- outcome [2]: inactive
- outcome [3]: inactive
- outcome [4]: inactive
- outcome [5]: inactive
- outcome (MYC, MYC (gene 4609)): inactive
- outcome [6]: inactive
- outcome [7]: inactive
- outcome [8]: inactive
- outcome [9]: inactive
- outcome [10]: inactive
- outcome [11]: inactive
- outcome [12]: inactive
- outcome [13]: inactive
- outcome [14]: inactive
- outcome [15]: inactive
- outcome [16]: inactive
- outcome [17]: inactive
- outcome [18]: inactive

SMILES: O=S1(=O)CCCO1
- outcome [1]: inactive
- outcome [2]: inactive
- outcome [3]: inactive
- outcome [4]: inactive
- outcome [5]: inactive
- outcome (MYC, MYC (gene 4609)): inactive
- outcome [6]: inactive
- outcome [7]: inactive
- outcome [8]: inactive
- outcome [9]: inactive
- outcome [10]: inactive
- outcome [11]: inactive
- outcome [12]: inactive
- outcome [13]: inactive
- outcome [14]: inactive
- outcome [15]: inactive
- outcome [16]: inactive
- outcome [17]: inactive
- outcome [18]: inactive
